# Measurements from PMC11062922 (Nature Chemical Biology, 2023).
# Read-outs that look alike come from different tables or passages of the source.
# Assays:
# PRKD2 = conditions: read-out: apparent Kd, n = 1
# PRKD3 = conditions: read-out: apparent Kd, n = 1
substance,measurement,setting,value
Lestaurtinib,potency estimated from few doses,"PRKD2; compound concentrations:100 nM and 1000 nM (sheet 'Lestaurtinib' of Supplementary Table 1),run:Lestaurtinib_02741_R1,Plate:MR023",38.5 nM
same,potency estimated from few doses,"PRKD2; compound concentrations:100 nM and 1000 nM (sheet 'Lestaurtinib' of Supplementary Table 1),run:Lestaurtinib_02748_R1,Plate:MR024",45.6 nM
same,potency estimated from few doses,"PRKD2; compound concentrations:100 nM and 1000 nM (sheet 'Lestaurtinib' of Supplementary Table 1),run:Lestaurtinib_02748_R2,Plate:MR024",48.1 nM
same,potency estimated from few doses,"PRKD2; compound concentrations:100 nM and 1000 nM (sheet 'Lestaurtinib' of Supplementary Table 1),run:Lestaurtinib_02748_R3,Plate:MR024",45.9 nM
same,potency estimated from few doses,"PRKD2; compound concentrations:100 nM and 1000 nM (sheet 'Lestaurtinib' of Supplementary Table 1),run:Lestaurtinib_02752_R1,Plate:MR025",59.6 nM
same,potency estimated from few doses,"PRKD2; compound concentrations:100 nM and 1000 nM (sheet 'Lestaurtinib' of Supplementary Table 1),run:Lestaurtinib_02752_R2,Plate:MR025",58 nM
same,potency estimated from few doses,"PRKD2; compound concentrations:100 nM and 1000 nM (sheet 'Lestaurtinib' of Supplementary Table 1),run:Lestaurtinib_02752_R3,Plate:MR025",35.6 nM
same,potency estimated from few doses,"PRKD2; compound concentrations:100 nM and 1000 nM (sheet 'Lestaurtinib' of Supplementary Table 1),run:Lestaurtinib_02765_R1,Plate:MR026",39.1 nM
same,potency estimated from few doses,"PRKD2; compound concentrations:100 nM and 1000 nM (sheet 'Lestaurtinib' of Supplementary Table 1),run:Lestaurtinib_02765_R2,Plate:MR026",69.2 nM
same,potency estimated from few doses,"PRKD2; compound concentrations:100 nM and 1000 nM (sheet 'Lestaurtinib' of Supplementary Table 1),run:Lestaurtinib_02765_R3,Plate:MR026",67.9 nM
same,potency estimated from few doses,"PRKD2; compound concentrations:100 nM and 1000 nM (sheet 'Lestaurtinib' of Supplementary Table 1),run:Lestaurtinib_02766_R1,Plate:MR027",45.5 nM
same,potency estimated from few doses,"PRKD2; compound concentrations:100 nM and 1000 nM (sheet 'Lestaurtinib' of Supplementary Table 1),run:Lestaurtinib_02766_R2,Plate:MR027",40.9 nM
same,potency estimated from few doses,"PRKD2; compound concentrations:100 nM and 1000 nM (sheet 'Lestaurtinib' of Supplementary Table 1),run:Lestaurtinib_02768_R2,Plate:MR028",44 nM
same,potency estimated from few doses,"PRKD2; compound concentrations:100 nM and 1000 nM (sheet 'Lestaurtinib' of Supplementary Table 1),run:Lestaurtinib_02768_R3,Plate:MR028",41.6 nM
same,potency estimated from few doses,"PRKD2; compound concentrations:100 nM and 1000 nM (sheet 'Lestaurtinib' of Supplementary Table 1),run:Lestaurtinib_02795_R1,Plate:MR022",45 nM
same,potency estimated from few doses,"PRKD2; compound concentrations:100 nM and 1000 nM (sheet 'Lestaurtinib' of Supplementary Table 1),run:Lestaurtinib_02795_R2,Plate:MR022",37.3 nM
same,potency estimated from few doses,"PRKD2; compound concentrations:100 nM and 1000 nM (sheet 'Lestaurtinib' of Supplementary Table 1),run:Lestaurtinib_02802_R2,Plate:MR029",43.6 nM
same,potency estimated from few doses,"PRKD2; compound concentrations:100 nM and 1000 nM (sheet 'Lestaurtinib' of Supplementary Table 1),run:Lestaurtinib_02802_R3,Plate:MR029",32.9 nM
same,potency estimated from few doses,"PRKD2; compound concentrations:100 nM and 1000 nM (sheet 'Lestaurtinib' of Supplementary Table 1),run:Lestaurtinib_02896_R1,Plate:MR030",43 nM
same,potency estimated from few doses,"PRKD2; compound concentrations:100 nM and 1000 nM (sheet 'Lestaurtinib' of Supplementary Table 1),run:Lestaurtinib_02896_R2,Plate:MR030",50.1 nM
same,potency estimated from few doses,"PRKD2; compound concentrations:100 nM and 1000 nM (sheet 'Lestaurtinib' of Supplementary Table 1),run:Lestaurtinib_02896_R3,Plate:MR030",40.6 nM
same,potency estimated from few doses,"PRKD2; compound concentrations:100 nM and 1000 nM (sheet 'Lestaurtinib' of Supplementary Table 1),run:Lestaurtinib_03172_R1,Plate:MR031",29.7 nM
same,potency estimated from few doses,"PRKD2; compound concentrations:100 nM and 1000 nM (sheet 'Lestaurtinib' of Supplementary Table 1),run:Lestaurtinib_03172_R2,Plate:MR031",36 nM
same,potency estimated from few doses,"PRKD2; compound concentrations:100 nM and 1000 nM (sheet 'Lestaurtinib' of Supplementary Table 1),run:Lestaurtinib_03172_R3,Plate:MR031",44.1 nM
same,potency estimated from few doses,"PRKD2; compound concentrations:100 nM and 1000 nM (sheet 'Lestaurtinib' of Supplementary Table 1),run:Lestaurtinib_03252_R1,Plate:MR032",27.4 nM
same,potency estimated from few doses,"PRKD2; compound concentrations:100 nM and 1000 nM (sheet 'Lestaurtinib' of Supplementary Table 1),run:Lestaurtinib_03252_R2,Plate:MR032",32.1 nM
same,potency estimated from few doses,"PRKD2; compound concentrations:100 nM and 1000 nM (sheet 'Lestaurtinib' of Supplementary Table 1),run:Lestaurtinib_03260_R1,Plate:MR033",52.3 nM
same,potency estimated from few doses,"PRKD3; compound concentrations:100 nM and 1000 nM (sheet 'Lestaurtinib' of Supplementary Table 1),run:Lestaurtinib_02339_R1,Plate:MR001",98.8 nM
same,potency estimated from few doses,"PRKD3; compound concentrations:100 nM and 1000 nM (sheet 'Lestaurtinib' of Supplementary Table 1),run:Lestaurtinib_02339_R2,Plate:MR001",98.8 nM
same,potency estimated from few doses,"PRKD3; compound concentrations:100 nM and 1000 nM (sheet 'Lestaurtinib' of Supplementary Table 1),run:Lestaurtinib_02364_R1,Plate:MR002",97.6 nM
same,potency estimated from few doses,"PRKD3; compound concentrations:100 nM and 1000 nM (sheet 'Lestaurtinib' of Supplementary Table 1),run:Lestaurtinib_02364_R3,Plate:MR002",93.5 nM
same,potency estimated from few doses,"PRKD3; compound concentrations:100 nM and 1000 nM (sheet 'Lestaurtinib' of Supplementary Table 1),run:Lestaurtinib_02367_R1,Plate:MR003",45.3 nM
same,potency estimated from few doses,"PRKD3; compound concentrations:100 nM and 1000 nM (sheet 'Lestaurtinib' of Supplementary Table 1),run:Lestaurtinib_02367_R2,Plate:MR003",62.3 nM
same,potency estimated from few doses,"PRKD3; compound concentrations:100 nM and 1000 nM (sheet 'Lestaurtinib' of Supplementary Table 1),run:Lestaurtinib_02367_R3,Plate:MR003",63.6 nM
same,potency estimated from few doses,"PRKD3; compound concentrations:100 nM and 1000 nM (sheet 'Lestaurtinib' of Supplementary Table 1),run:Lestaurtinib_02381_R2,Plate:MR004",59.1 nM
same,potency estimated from few doses,"PRKD3; compound concentrations:100 nM and 1000 nM (sheet 'Lestaurtinib' of Supplementary Table 1),run:Lestaurtinib_02407_R1,Plate:MR005",98 nM
same,potency estimated from few doses,"PRKD3; compound concentrations:100 nM and 1000 nM (sheet 'Lestaurtinib' of Supplementary Table 1),run:Lestaurtinib_02407_R2,Plate:MR005",51.7 nM
same,potency estimated from few doses,"PRKD3; compound concentrations:100 nM and 1000 nM (sheet 'Lestaurtinib' of Supplementary Table 1),run:Lestaurtinib_02422_R1,Plate:MR006",76.7 nM
same,potency estimated from few doses,"PRKD3; compound concentrations:100 nM and 1000 nM (sheet 'Lestaurtinib' of Supplementary Table 1),run:Lestaurtinib_02422_R2,Plate:MR006",42 nM
same,potency estimated from few doses,"PRKD3; compound concentrations:100 nM and 1000 nM (sheet 'Lestaurtinib' of Supplementary Table 1),run:Lestaurtinib_02422_R3,Plate:MR006",81.8 nM
same,potency estimated from few doses,"PRKD3; compound concentrations:100 nM and 1000 nM (sheet 'Lestaurtinib' of Supplementary Table 1),run:Lestaurtinib_02437_R1,Plate:MR007",84 nM
same,potency estimated from few doses,"PRKD3; compound concentrations:100 nM and 1000 nM (sheet 'Lestaurtinib' of Supplementary Table 1),run:Lestaurtinib_02437_R3,Plate:MR007",5.38 nM
